Source: PubChem BioAssay (several laboratories)
Most compounds without a hit are left out; they make up all but 4.7% or so of the library.
PABP polyA inh – PABP poly(A) RNA binding inhibitors, primary screen, biochemical, fluorescence polarization, uHTS; Polyadenylate-binding protein 1 (Homo sapiens), P11940; inhibition, % at 35 µM; 290,000 tested, 1% active;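 also: calls also rest on retests at 20 µM and on dose response follow-up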
Efflux pump inh – inhibitors of Candida efflux pumps in yeast, primary screen, S. cerevisiae, Nile Red, multiplex | inhibition, % at 10 µM | S. cerevisiae Candida pump triplex | 330,000 tested, 0.44% active;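 active = plate passing quality check with inhibition over a set limit, or well fluorescence over plate mean plus 4 SD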;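 also: Nile Red retained in pooled yeast measured as flow cytometry median fluorescence; 0% = buffer negative control and 100% = Enniatin B positive control; higher means more Nile Red kept so more efflux inhibition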
eIF4H inh – human eIF4H binding inhibitors, primary screen, translation initiation inhibitor project, biochemical, uHTS, fluorescence polarization | eIF4H fluorescence polarization binding assay | inhibition, % at 35 µM | 290,000 tested, 0.94% active;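 also: calls also rest on retests at 20 µM and on dose response follow-up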
ALR inh – inhibitors of human ALR sulfhydryl oxidase, primary screen, biochemical, H2O2 detection, HRP-luminol luminescence, single point. inhibition, % (concentration not given with the values). AID 485317, 2010. purified ALR, DTT oxidation. 290,000 tested, 3.8% active. FAD-linked sulfhydryl oxidase ALR (Homo sapiens), P55789;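 active = mean replicate inhibition above about 79%, with every replicate also reaching it, limit read from the data; inconclusive = only one of the two criteria met; inactive = mean below limit and not every replicate reaching it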
PABP1 MLLE inh – inhibitors of PABP1 MLLE–PAM2 peptide binding, primary screen, biochemical, fluorescence polarization, FITC-PAM2, GST-MLLE | 360,000 tested, 0.36% active | inhibition, % at 20 µM | AID 588489, 2011 | Polyadenylate-binding protein 1 (Homo sapiens), P11940; in the data active = inhibition above about 35%, passing the limit was not always enough;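 also: plate controls were DMSO wells with GST-MLLE for no effect and wells lacking GST-MLLE protein for full effect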
SUMO HTRF inh – inhibitors of in vitro SUMOylation cascade, primary screen, biochemical, HTRF, uHTS | HTRF SUMOylation assay, SAE1/SAE2 + UBC9 | AID 2006, 2009 | SUMO-conjugating enzyme UBC9 (Homo sapiens), P63279 | 290,000 tested, 0.36% active | inhibition, % at 35 µM; in the data active = inhibition above about 50%, passing the limit was not always enough; inconclusive = no clear call, values can overlap the other calls
Target sequence (P63279 whole entry, looked up): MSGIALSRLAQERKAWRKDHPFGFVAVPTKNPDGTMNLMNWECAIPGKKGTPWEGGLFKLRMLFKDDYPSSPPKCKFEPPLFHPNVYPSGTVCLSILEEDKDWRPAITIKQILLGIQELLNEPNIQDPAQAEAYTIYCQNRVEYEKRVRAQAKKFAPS
An asterisk follows results filed as active; i = inactive; ? = inconclusive; · = no result given. Unless noted, no rule for the calls is given here.

SMILES	PABP polyA inh	Efflux pump inh	eIF4H inh	ALR inh	PABP1 MLLE inh	SUMO HTRF inh
Cc1ccc2c(COC(=O)C3CSC4(C)CCC(=O)N34)cc(=O)oc2c1C (stereo unspecified)	·	0	·	1	9	·
CC1Oc2ccc(C#N)cc2N(Cc2ccccc2OC(F)(F)F)C1=O (stereo unspecified)	·	·	·	·	4	·
O=C(NC(=S)NCc1ccncc1)c1ccccc1	-11	0	5	94*	-78	13
O=C(O)COc1ccccc1C(Nc1cccnc1)c1cc(Cl)c2cccnc2c1O (stereo unspecified)	23	·	100	·	32	77*
O=C(c1ccc(Br)o1)N1CCN=C1SCc1cccc(F)c1	2	0	-17	58	8	14
CN(C)c1ccc(/C=C(/NC(=O)c2ccccc2Cl)C(=O)NCCN2CCOCC2)cc1	·	0	·	88*	-68	·
CN1C(=O)/C(=C/c2ccc(OC(=O)c3ccco3)cc2)SC1=S	-5	0	-10	1	-36	11
COc1cccc(N2CCN(C(=O)c3ccc(CS(=O)Cc4ccccc4Cl)o3)CC2)c1 (stereo unspecified)	8	0	7	52	8	-8
CCN(CC(=O)NCc1cccs1)C(=O)c1ccc(N(C)S(=O)(=O)c2ccc(C)cc2)cc1	·	·	·	·	9	·
N/C(=N\OC(=O)c1ccco1)c1ccc(Cl)cc1	2	0	-6	99*	1	9
O=C(O)c1cccc(Cn2c(Cl)c(/C=N/NC(=O)c3ccccc3Cl)sc2=O)c1	2	0	-4	28	-57	3
CCOC(=O)N1CCN(C(=O)CS(=O)Cc2nc(-c3ccc(OC)c(OC)c3)oc2C)CC1 (stereo unspecified)	7	1	-8	99*	18	-3
CCCCSc1nc(O)c(C2OC(=O)c3c2ccc(OC)c3OC)c(=O)n1C (stereo unspecified)	2	0	-3	?	4	15
O=C(Nc1cccc(Cl)c1)c1cc(N=Nc2ccc([N+](=O)[O-])cc2Cl)ccc1O	5.7*	0	81	1	-5	49
Nc1nc(SCC(=O)Nc2cccc([N+](=O)[O-])c2)n[nH]1	·	0	·	22	-8	·
CCOC(=O)C1CCN(c2c(N3CCN(Cc4ccccc4)CC3)c(=O)c2=O)CC1	-1	0	-5	0	1	27
Oc1ccc(/C=N/NC(=S)Nc2cccnc2)cc1O	1.5*	0	68	99*	40*	24
O=C(CN1CCN(c2ccccc2O)CC1)Nc1ccnn1C1CCCC1	·	0	·	·	-10	·
Cc1ccc(C(=O)/C=C/C(=O)c2ccc(C)cc2)cc1	87*	0	·	67	1	-6
Cc1ccccc1Nc1nc(Cl)c(C=O)s1	31*	0	78*	28	-38	30
CCN(CC)CCCNC(=O)c1ccc2c3n(nc2c1)-c1ccc(Cl)cc1CO3	·	·	·	99*	-13	·
CC1=C(C(=O)OCCOC(C)C)C(c2cc3c(cc2Br)OCO3)C2=C(CCCC2=O)N1 (stereo unspecified)	6	0	10	-13	67*	10
COc1ccc(N2CCN(CC(=O)Nc3ccc(C)c(C)c3)CC2)cc1	4	0	-1	98*	3	-1
CSc1nc2nc3c(cn2n1)C(=O)CC(c1ccccc1)C3 (stereo unspecified)	61*	0	48*	-3	3	34
N=C1/C(=C\c2ccc(-c3cccc(C(=O)O)c3)o2)C(=O)N=C2SC=C(c3ccccc3)N12	60*	0	58*	6	-79	33
CCCCN(C)S(=O)(=O)c1ccc(C(=O)Nc2nnc(-c3ccco3)o2)cc1	12	0	10	84*	13	0
COC(=O)c1csc(C2OC(CO)C(O)C2O)n1 (stereo unspecified)	·	·	·	·	-4	·
COc1ccc(/C=N/NC(=O)OC(C)(C)C)cc1OC	10	0	-6	95*	2	10
CCOC(=O)CSc1nc2sc3c(c2c(=O)n1C1CCCCC1)CCN(C)C3	-2	0	4	100*	-18	12
COc1ccc(C(=S)Nc2ccc(N(C)C)cc2)cc1	2	0	0	99*	19	10
